Inconclusive results are not listed. Where a call stands in place of a potency, no number is given. The source made the active and inactive calls. Unless noted, the call rests on the fitted dose curve.
Key:
[1] = Natriuretic polypeptide receptor (hNpr1) antagonism - Pilot counterscreen GloSensor control cell line (AID 1347045); further: potency means the concentration at half of the fitted maximal effect
Summary of the method: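 Control counterscreen: luciferase cGMP-biosensor HEK293 cells (no Npr1) received compound for 30 min at room temperature after GloSensor substrate loading. Luminescence was measured before and 20 min after soluble guanylyl cyclase activation by 50 uM nitroprusside.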

[2] = molecular target: Atrial natriuretic peptide receptor 1 (Homo sapiens) (UniProt P16066); assay: Natriuretic polypeptide receptor (hNpr1) antagonism - Pilot screen (AID 1347049);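 further: HEK293 cells with hNpr1 and GloSensor cGMP luciferase stimulated by 0.1 nM hNppA; agonist-evoked cGMP luminescence read 20 min after hNppA addition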; further: potency means the concentration at half of the fitted maximal effect
Atrial natriuretic peptide receptor 1 (Homo sapiens), sequence (P16066 whole entry, looked up): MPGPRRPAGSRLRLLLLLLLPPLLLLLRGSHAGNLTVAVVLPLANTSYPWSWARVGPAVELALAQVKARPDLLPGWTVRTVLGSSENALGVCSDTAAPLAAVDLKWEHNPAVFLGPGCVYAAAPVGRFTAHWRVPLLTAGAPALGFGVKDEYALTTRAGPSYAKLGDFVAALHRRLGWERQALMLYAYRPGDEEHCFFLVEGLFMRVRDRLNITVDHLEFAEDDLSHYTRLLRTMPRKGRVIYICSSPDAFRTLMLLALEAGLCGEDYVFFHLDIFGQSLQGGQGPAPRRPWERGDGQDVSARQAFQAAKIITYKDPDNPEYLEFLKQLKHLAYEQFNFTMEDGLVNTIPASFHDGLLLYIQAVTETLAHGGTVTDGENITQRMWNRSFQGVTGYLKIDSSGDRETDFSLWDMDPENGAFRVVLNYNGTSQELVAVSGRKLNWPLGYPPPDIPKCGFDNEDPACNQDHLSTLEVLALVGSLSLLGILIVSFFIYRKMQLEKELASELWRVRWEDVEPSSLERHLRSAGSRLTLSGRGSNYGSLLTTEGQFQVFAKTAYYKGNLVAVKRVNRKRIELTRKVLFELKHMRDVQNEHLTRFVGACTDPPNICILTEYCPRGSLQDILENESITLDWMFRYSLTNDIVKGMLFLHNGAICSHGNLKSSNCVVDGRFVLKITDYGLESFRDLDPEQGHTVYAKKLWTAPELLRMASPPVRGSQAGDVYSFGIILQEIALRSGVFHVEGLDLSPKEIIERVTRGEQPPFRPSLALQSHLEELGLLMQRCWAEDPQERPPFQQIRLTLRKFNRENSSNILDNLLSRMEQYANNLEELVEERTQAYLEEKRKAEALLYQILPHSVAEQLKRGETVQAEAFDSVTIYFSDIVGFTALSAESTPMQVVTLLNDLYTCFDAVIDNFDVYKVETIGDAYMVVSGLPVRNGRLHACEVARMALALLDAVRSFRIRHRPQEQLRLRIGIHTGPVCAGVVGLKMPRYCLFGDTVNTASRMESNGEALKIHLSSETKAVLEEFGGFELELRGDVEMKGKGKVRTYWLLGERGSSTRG
Summary of the method: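 Receptor antagonism read as cGMP-dependent luminescence in hNpr1/pGS-40F HEK293 cells: pre-read after 30 min compound exposure, post-read 20 min after hNppA agonist at 0.1 nM final, all at room temperature, protected from light; A-71915 titration as control.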

[3] = molecular target: Atrial natriuretic peptide receptor 2 (Homo sapiens) (UniProt P20594); assay: Natriuretic polypeptide receptor (hNpr2) antagonism - Pilot subtype selectivity assay (AID 1347050); further: potency means the concentration at half of the fitted maximal effect
Atrial natriuretic peptide receptor 2 (Homo sapiens), sequence (P20594 whole entry, looked up): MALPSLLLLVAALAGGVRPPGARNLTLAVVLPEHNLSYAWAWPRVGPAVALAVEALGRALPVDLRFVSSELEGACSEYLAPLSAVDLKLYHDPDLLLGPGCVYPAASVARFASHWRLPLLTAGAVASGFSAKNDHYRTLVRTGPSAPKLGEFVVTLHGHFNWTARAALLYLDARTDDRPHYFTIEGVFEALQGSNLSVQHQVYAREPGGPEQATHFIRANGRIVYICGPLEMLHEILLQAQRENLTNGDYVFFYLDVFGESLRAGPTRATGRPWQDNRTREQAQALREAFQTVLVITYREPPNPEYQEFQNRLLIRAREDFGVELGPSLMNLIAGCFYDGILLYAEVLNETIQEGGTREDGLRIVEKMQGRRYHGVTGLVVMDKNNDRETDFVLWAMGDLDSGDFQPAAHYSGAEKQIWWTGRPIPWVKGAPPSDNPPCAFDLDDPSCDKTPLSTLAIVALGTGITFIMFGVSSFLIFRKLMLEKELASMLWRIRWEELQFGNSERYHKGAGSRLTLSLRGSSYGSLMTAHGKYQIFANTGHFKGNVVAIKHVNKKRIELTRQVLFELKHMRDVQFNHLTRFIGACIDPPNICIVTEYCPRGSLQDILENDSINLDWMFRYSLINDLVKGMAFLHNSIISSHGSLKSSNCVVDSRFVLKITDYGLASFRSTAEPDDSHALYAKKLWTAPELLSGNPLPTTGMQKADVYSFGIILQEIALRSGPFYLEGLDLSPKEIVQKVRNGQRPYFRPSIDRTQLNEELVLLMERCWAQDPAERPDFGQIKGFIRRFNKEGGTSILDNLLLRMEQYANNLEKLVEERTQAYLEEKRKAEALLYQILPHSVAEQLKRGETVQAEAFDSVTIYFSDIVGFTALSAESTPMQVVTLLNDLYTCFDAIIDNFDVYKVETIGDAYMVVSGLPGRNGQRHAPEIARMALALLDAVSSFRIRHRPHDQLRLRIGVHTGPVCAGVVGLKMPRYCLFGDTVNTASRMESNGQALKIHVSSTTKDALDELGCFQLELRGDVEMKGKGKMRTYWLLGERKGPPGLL
Summary of the method: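 Antagonist mode: compounds (LOPAC1280, seven 1:5 dilutions) added 30 min before 1 nM hNppC stimulation of hNpr2-HEK293 cGMP-sensor cells; luminescence read before and 20 min after agonist at ambient temperature.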

[4] = NS1 protein of Zika virus - qHTS assay to identify small molecule inhibitors in human HEK 293 cells (AID 1347053; active means well fitted curve in the direction sought with a large enough effect; an effect the other way counts as inactive or inconclusive; further: series mostly up to about 46 µM; nearly all actives have a fitted effect of over 55% in size)
Summary of the method: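 Readout was TR-FRET using paired anti-NS1 antibodies after 24 h infection of HEK 293 cells with ZIKV MR766 (MOI = 0.5). Compound preceded virus by 1 h; reduced signal reflects lower NS1 expression.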

[5] = molecular target: T1, Tyrosine-protein phosphatase non-receptor type substrate 1 (Homo sapiens) + Leukocyte surface antigen CD47 (Homo sapiens) (UniProt P78324+Q08722); assay: CD47-SIRPalpha protein protein interaction - LANCE assay qHTS validation (AID 1347057; active means well fitted curve in the direction sought with a large enough effect in the signal ratio, with a control signal flat, not every such curve was filed as active; the % refers to the signal ratio; further: series mostly up to about 38 µM)
T1 sequence (P78324 whole entry, looked up, the tested form may be a part): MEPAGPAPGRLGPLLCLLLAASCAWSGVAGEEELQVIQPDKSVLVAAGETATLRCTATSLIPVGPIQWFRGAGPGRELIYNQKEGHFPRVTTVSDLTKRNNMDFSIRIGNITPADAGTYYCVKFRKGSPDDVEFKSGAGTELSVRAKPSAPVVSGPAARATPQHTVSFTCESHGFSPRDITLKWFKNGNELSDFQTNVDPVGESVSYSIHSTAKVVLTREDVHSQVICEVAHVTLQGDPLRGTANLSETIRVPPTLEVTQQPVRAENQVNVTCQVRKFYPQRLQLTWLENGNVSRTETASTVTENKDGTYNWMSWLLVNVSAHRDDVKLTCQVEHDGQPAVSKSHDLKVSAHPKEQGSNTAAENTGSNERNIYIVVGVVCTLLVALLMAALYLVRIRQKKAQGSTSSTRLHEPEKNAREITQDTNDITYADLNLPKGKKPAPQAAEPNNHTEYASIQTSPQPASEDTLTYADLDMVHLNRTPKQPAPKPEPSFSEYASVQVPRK
T1 sequence (Q08722 whole entry, looked up, the tested form may be a part): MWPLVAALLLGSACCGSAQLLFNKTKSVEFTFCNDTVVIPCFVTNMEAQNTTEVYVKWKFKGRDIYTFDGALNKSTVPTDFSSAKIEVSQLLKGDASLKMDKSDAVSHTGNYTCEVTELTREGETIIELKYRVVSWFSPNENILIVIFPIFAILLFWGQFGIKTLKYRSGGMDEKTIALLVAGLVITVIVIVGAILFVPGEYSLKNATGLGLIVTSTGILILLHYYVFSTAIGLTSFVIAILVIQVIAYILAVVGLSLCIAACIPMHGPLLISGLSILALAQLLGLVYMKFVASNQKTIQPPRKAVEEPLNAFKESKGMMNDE
Summary of the method: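 Inhibition of soluble CD47/SIRPalpha ectodomain association by titrated compounds, measured as 665/615 nm time-resolved FRET ratio after sequential 30 min room-temperature incubations.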

[6] = molecular target: T1, Tyrosine-protein phosphatase non-receptor type substrate 1 (Homo sapiens) + Leukocyte surface antigen CD47 (Homo sapiens); assay: CD47-SIRPalpha protein protein interaction - HTRF assay qHTS validation (AID 1347058; active means well fitted curve in the direction sought with a large enough effect in the signal ratio, not every such curve was filed as active; the % refers to the signal ratio; further: series mostly up to about 38 µM)
Summary of the method: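 Soluble extracellular domains (6His-CD47, Avi-tag-biotinylated SIRPalpha) in PBS pH 7.4 with 0.05% IGEPAL CA-630. Compounds were preincubated 30 min at RT with CD47 and anti-His-Eu, then SIRPalpha and SAV-XL665 were added. TR-FRET 665/615 ratio.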

[7] = molecular target: T1, Tyrosine-protein phosphatase non-receptor type substrate 1 (Homo sapiens) + Leukocyte surface antigen CD47 (Homo sapiens); assay: CD47-SIRPalpha protein protein interaction - Alpha assay qHTS validation (AID 1347059; active means well fitted curve in the direction sought with a large enough effect; an effect the other way counts as inactive or inconclusive;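 further: bead proximity luminescence from CD47 binding SIRPalpha after compound preincubation with SIRPalpha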)
Summary of the method: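 AlphaScreen signal between CD47-His (12.5 nM) and biotin-SIRPalpha (25 nM) soluble extracellular domains, bead-captured via Ni-NTA and streptavidin. Compounds, in 7-point titrations, met SIRPalpha 30 min before CD47; PBS pH 7.4 with 0.05% IGEPAL.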

[8] = molecular target: Parathyroid hormone/parathyroid hormone-related peptide receptor (Homo sapiens) (UniProt Q03431); assay: qHTS for PTHR1 Agonists: Optimization Screen against the NCGC LOPAC library (AID 1347079; active means well fitted curve in the direction sought with a large enough effect; an effect the other way counts as inactive or inconclusive;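 further: GloSensor cAMP luminescence in HEK-293 GP2 cells expressing human PTHR1 with IBMX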)
Parathyroid hormone/parathyroid hormone-related peptide receptor (Homo sapiens), sequence (Q03431 whole entry, looked up): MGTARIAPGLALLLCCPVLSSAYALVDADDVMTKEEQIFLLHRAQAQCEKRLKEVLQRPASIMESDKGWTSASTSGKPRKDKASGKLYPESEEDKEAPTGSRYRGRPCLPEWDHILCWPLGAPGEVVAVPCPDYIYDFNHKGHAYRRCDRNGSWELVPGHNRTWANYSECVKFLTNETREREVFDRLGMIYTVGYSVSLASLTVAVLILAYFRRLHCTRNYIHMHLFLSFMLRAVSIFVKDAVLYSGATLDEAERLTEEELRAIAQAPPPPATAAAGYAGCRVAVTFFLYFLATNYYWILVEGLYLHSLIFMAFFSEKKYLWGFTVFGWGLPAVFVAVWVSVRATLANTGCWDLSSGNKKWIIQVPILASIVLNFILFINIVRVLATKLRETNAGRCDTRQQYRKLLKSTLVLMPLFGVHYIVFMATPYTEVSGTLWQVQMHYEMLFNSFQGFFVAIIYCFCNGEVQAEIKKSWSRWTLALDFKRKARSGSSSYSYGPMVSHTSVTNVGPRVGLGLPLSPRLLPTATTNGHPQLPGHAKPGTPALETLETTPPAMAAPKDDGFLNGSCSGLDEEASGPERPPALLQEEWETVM
Summary of the method: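 HEK-293 GP2 cells, PTHR1 + GloSensor cAMP; 3000 cells/well, o/n. Luciferin + IBMX 0.5mM each (stock), 1 hr 37C. Cpd titration, 1 hr 37C. Lum after 15 min RT. Ctrl M-PTH(1-15) top 10uM.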

[9] = qHTS for Inhibitors of the Functional Ribonucleoprotein Complex (vRNP) of Lassa (LASV) Arenavirus: LASV Primary Screen - GLuc reporter signal (AID 1347082; calls by dose curve; tested in HEK293 reporter line; further: series mostly up to about 57 µM; nearly all actives have a fitted effect of over 60% in size)
[10] = qHTS for Inhibitors of the Functional Ribonucleoprotein Complex (vRNP) of Lassa (LASV) Arenavirus: Viability assay - alamar blue signal for LASV Primary Screen (AID 1347083; calls by dose curve; tested in HEK293 reporter line; further: series mostly up to about 57 µM; nearly all actives have a fitted effect of over 80% in size)
[11] = qHTS for Inhibitors of the Functional Ribonucleoprotein Complex (vRNP) of Lymphocytic Choriomeningitis Arenaviruses (LCMV): Viability assay - alamar blue signal for LCMV Primary Screen (AID 1347085; calls by dose curve; tested in HEK293 reporter line; further: series mostly up to about 57 µM; nearly all actives have a fitted effect of over 80% in size)
[12] = molecular target: Nucleoprotein (Lymphocytic choriomeningitis virus (strain Armstrong)) (UniProt P09992); assay: qHTS for Inhibitors of the Functional Ribonucleoprotein Complex (vRNP) of Lymphocytic Choriomeningitis Arenaviruses (LCMV): LCMV Primary Screen - GLuc reporter signal (AID 1347086); further: series mostly up to about 57 µM; nearly all actives have a fitted effect of over 70% in size
Nucleoprotein (Lymphocytic choriomeningitis virus (strain Armstrong)), sequence (P09992 whole entry, looked up): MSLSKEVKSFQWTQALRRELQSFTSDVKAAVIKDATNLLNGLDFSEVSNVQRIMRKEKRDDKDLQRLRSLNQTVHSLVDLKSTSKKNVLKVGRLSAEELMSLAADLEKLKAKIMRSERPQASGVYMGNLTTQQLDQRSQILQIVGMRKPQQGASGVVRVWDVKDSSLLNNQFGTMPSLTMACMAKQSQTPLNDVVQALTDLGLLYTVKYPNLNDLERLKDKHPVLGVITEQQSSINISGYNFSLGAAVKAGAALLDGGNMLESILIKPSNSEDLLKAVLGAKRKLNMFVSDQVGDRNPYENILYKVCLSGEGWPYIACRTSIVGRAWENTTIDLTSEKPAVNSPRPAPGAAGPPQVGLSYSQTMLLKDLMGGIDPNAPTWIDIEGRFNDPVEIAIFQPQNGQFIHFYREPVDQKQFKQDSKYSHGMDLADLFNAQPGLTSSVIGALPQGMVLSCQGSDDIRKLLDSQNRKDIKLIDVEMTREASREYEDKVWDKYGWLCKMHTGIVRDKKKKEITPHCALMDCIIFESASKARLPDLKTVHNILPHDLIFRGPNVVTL

Row | SMILES | Potency [1] | Potency [2] | Potency [3] | Potency [4] | outcome [5] | outcome [6] | Potency [7] | outcome [8] | Potency [9] | Potency [10] | Potency [11] | Potency [12]
1 | CNCCc1ccc(O)c(O)c1 | inactive | inactive | inactive | inactive | inactive | inactive | inactive | inactive | inactive | inactive | inactive | inactive
2 | C[C@]12CCC3C(CC[C@H]4C[C@H](O)CC[C@]34C)C1CC[C@@H]2C(=O)CO (some centres not stated) | inactive | inactive | inactive | inactive | inactive | inactive | inactive | inactive | inactive | inactive | inactive | inactive
3 | CN1C2CCC1CC(OC(=O)c1cc(Cl)cc(Cl)c1)C2 (configuration not stated) | inactive | inactive | inactive |  | inactive | inactive | inactive | inactive | inactive | inactive | inactive | inactive
4 | NCCc1c[nH]c2ccc(O)cc12 | inactive | inactive | inactive | inactive | inactive | inactive | inactive | inactive | inactive | inactive | inactive | inactive
5 | CC(C)Oc1cccc(NC(=O)c2ccccc2C(F)(F)F)c1 |  |  |  | inactive |  |  |  |  | inactive | inactive | inactive | 
6 | CN[C@@H]1C[C@@H](c2ccc(Cl)c(Cl)c2)c2ccccc21 | 26.1 µM (active) | 0.757 µM (active) | 18.5 µM (active) |  | inactive | inactive | inactive | inactive |  |  |  | 
7 | CC(C)Oc1cccnc1N(C)C1CCN(Cc2ccccc2)CC1 | inactive | inactive | inactive | inactive | inactive | inactive | inactive | inactive | inactive | inactive | inactive | inactive
8 | NC(CCP(=O)(O)O)C(=O)O (configuration not stated) | inactive | inactive | inactive | inactive | inactive | inactive | inactive | inactive | inactive | inactive | inactive | inactive
